Laboratory results reported in PubChem BioAssay AID1117319 (Southern Research Institute, 2015).
Values joined by “and” are separate entries in the source; they are usually repeats but may differ in a detail not shown here. Equal entries are not always repeated. Hit rate of the full screen: of about 260,000 compounds, about 1,500 (0.58%) were called active. Another 5% or so got no clear call; they are omitted.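 The calls were made as follows: active = inhibition above a set limit at one or more doses, reproduced on every date tested; inconclusive = results disagree between test dates, or hit never tested in dose response; inactive = the rest.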 These entries were drawn from the full list. Potency and affinity values are given separately.

These compounds were tested against Virion infectivity factor (Human immunodeficiency virus type 1 group M subtype B (isolate BH10)) + Virion infectivity factor (Human immunodeficiency virus type 1 group M subtype B (isolate BRU/LAI)) + Virion infectivity factor (Human immunodeficiency virus type 1 group M subtype B (isolate PCV12)) + Virion infectivity factor (Human immunodeficiency virus type 1 group M subtype B (isolate HXB2)) + DNA dC->dU-editing enzyme APOBEC-3G (Homo sapiens) (UniProt P69720+P69721+P69722+P69723+Q9HC16) (assay: HIV-1 Vif–A3G interaction blockers – biochemical, TR-FRET, GST-Vif 1-94, biotin-A3G peptide, dose response retest, primary screen (AID 1117319;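 also: Vif residues 1-94 fused to GST binding biotinylated APOBEC3G peptide 110-148; 0% = full assay without inhibitor and 100% = GST in place of GST-Vif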)). Details: TR-FRET GST-Vif / biotin-A3G peptide binding; stronger effect = higher value.

inhibition, inactive:
COc1ncnc2c1ncn2CCCN(C)CCc1ccccn1 3.23%
Nc1nc(N)c2c(n1)CN(Cc1ccc(Cl)cc1)C2 -2.69%
Cc1cccc(C(=O)N/N=C/c2cc(Br)c(Br)o2)c1 0.73%
Cc1ccc(C(=O)N/N=C\c2ccc(-c3ccc(Cl)cc3)o2)cn1 23.4%
COC(=O)COc1ccc(S(=O)(=O)Nc2ccc3c(c2)OCCO3)cc1Cl -0.68%
COc1cccc(CNC(=O)CCS(=O)(=O)c2cccs2)c1 -7.15%
COc1cccc(CNC(=O)CCCNS(=O)(=O)c2cccs2)c1 22.8%
CC1(C)CC(=O)c2cc(OCC(=O)NCCCN3CCN(c4ccc(F)cc4)CC3)ccc2O1 -7.66% and 5.99%
O=C(O)CN1C(=O)CNC1=O -0.07%
CC(=O)Nc1ccc(S(=O)(=O)NCC(=O)OCC(=O)NCc2ccco2)cc1 7.01%
CCOC(=O)C1CCCN(C(=O)COC(=O)c2cc(=O)c3ccccc3o2)C1 (stereo unspecified) 29.1%
CC(C)n1cc(CN2CCCC(CNS(=O)(=O)c3cccc4cccnc34)C2)cn1 (stereo unspecified) 10.9%
Cc1cc(/C=C2\SC(N)=NC2=O)c(C)n1-c1ccccc1 19.3%
Cc1ccc(-n2c(C)cc(/C=C3\SC(=O)NC3=O)c2C)cc1 -6.8%
Cc1cc(/C=C2\SC(=S)NC2=O)c(C)n1-c1ccc(O)cc1 71.3%
Cc1cc(/C=C2\SC(=S)NC2=O)c(C)n1C1CC1 30.7%
COC(=O)c1cccc(-n2c(C)cc(/C=C3\SC(=O)NC3=O)c2C)c1 3.07%
Cc1nn(C)cc1/C=C1\SC(=S)NC1=O -1.22%
COc1cccc(CNC(=O)Cn2ncc3c(=O)oc4ccccc4c32)c1 -6.25%
Cc1cccc(-n2ccc(=O)c(C(=O)O)n2)c1 -11%
O=C(Nc1ccc(Cl)c(S(=O)(=O)N2CCOCC2)c1)c1ccccn1 -0.06%
O=C(O)CCCN1C(=O)C2C3CCC(C3)C2C1=O (stereo unspecified) 6.83%
Cc1cccc(C)c1-n1c(C)cc(/C=N\Nc2ccc([N+](=O)[O-])cn2)c1C 10.6%
Cc1cc(/C=N/Nc2ccc([N+](=O)[O-])cn2)c(C)n1-c1ccccc1 6.45%
Cc1ccccc1-n1c(C)cc(/C=N/Nc2ccc([N+](=O)[O-])cn2)c1C 6.93%
Cc1ccc(-n2c(C)cc(/C=N/Nc3ccc([N+](=O)[O-])cn3)c2C)cc1 12.6%
Cn1ncc(Cl)c1C(=O)NC(=S)Nc1sc2c(c1C#N)CCCCC2 1.11%
CC(=O)N(C1=C(O)c2ccccc2C(=O)C1=O)C1CCCCC1 -2.6%
O=C(NCc1ccco1)c1cccnc1Cl 2.06%
COc1cccc(NC(=O)Nc2cccs2)c1 19.8%
COc1ccc(NC(=O)Nc2cccs2)cc1Cl 3.45%
CC[C@@H]1CCCCc2ccccc2[C@@H](C(=O)C[C@@H](O)CC(C)=O)OC1=O -2.17%
C=C(C)C(=O)N1CC2(CC(c3cccc(NC(=O)COc4ccc(Cl)cc4)c3)=NO2)C[C@@H]1C(N)=O (stereo partly specified) -2.13%
CCC(=O)Nc1cccc(C2=NOC3(C2)C[C@@H](C(N)=O)N(C(=O)COc2ccc(Cl)cc2)C3)c1 (stereo partly specified) 1.74%
C/C=C(\C)C(=O)Nc1cccc(C2=NOC3(C2)C[C@H](C(N)=O)N(C(=O)C(c2ccccc2)c2ccccc2)C3)c1 (stereo partly specified) 17.8%
C/C=C(/C)C(=O)Nc1cccc(C2=NOC3(C2)C[C@@H](C(N)=O)N(C(=O)CCCCC)C3)c1 (stereo partly specified) 4.38%
CCC(=O)Nc1cccc(C2=NOC3(C2)C[C@@H](C(N)=O)N(C(=O)c2cc([N+](=O)[O-])cc([N+](=O)[O-])c2)C3)c1 (stereo partly specified) 9.27%
C/C=C(\C)C(=O)Nc1cccc(C2=NOC3(C2)C[C@H](C(N)=O)N(C(=O)c2cc([N+](=O)[O-])cc([N+](=O)[O-])c2)C3)c1 (stereo partly specified) 9.79%
CCCCCC(=O)Nc1cccc(C2=NOC3(C2)C[C@H](C(N)=O)N(C(=O)CCCCC)C3)c1 (stereo partly specified) 14.4%
CCC(=O)Nc1cccc(C2=NOC3(C2)C[C@@H](C(N)=O)N(C(=O)C(c2ccccc2)c2ccccc2)C3)c1 (stereo partly specified) 5.6%
Cc1ccc(-c2cc(C(=O)NC3=NCCS3)c3ccccc3n2)cc1C -1.5%
O=S(=O)(CC=CCS(=O)(=O)c1ccccc1)c1ccccc1 -17%
Cc1nc2nc(C(F)(F)F)[nH]c2nc1C 0.02%
CC(C)(C)NC(=O)C(c1ccc(F)cc1)N(Cc1ccco1)C(=O)CCC(=O)Nc1nccs1 (stereo unspecified) 5.5%
CN[C@@H](C)C(=O)NC[C@H]1O[C@@H](n2cnc3c(N)ncnc32)[C@H](O)[C@@H]1O -3.01%
CC1(C)CC(=O)c2c(O)cc(O)cc2O1 -0.4%
C/C=C\C(=O)Nc1cccc(C2=NOC3(C2)C[C@H](C(N)=O)N(C(=O)/C=C/CC)C3)c1 (stereo partly specified) 5.75%
C/C=C(/C)C(=O)Nc1cccc(C2=NOC3(C2)C[C@@H](C(N)=O)N(C(=O)CC(c2ccccc2)c2ccccc2)C3)c1 (stereo partly specified) 24%
C/C=C(/C)C(=O)Nc1cccc(C2=NOC3(C2)C[C@@H](C(N)=O)N(C(=O)/C=C/CC)C3)c1 (stereo partly specified) 13.8%
CCC(=O)Nc1cccc(C2=NOC3(C2)C[C@@H](C(N)=O)N(C(=O)CC(c2ccccc2)c2ccccc2)C3)c1 (stereo partly specified) 7.06%
CCC(C)(C(=O)NC1CCCCC1)N(Cc1cccs1)C(=O)Cc1cccs1 (stereo unspecified) 23.9%
COc1cccc(OC)c1NC(=O)C1CCCN1C(=O)Nc1cccc(Cl)c1 (stereo unspecified) -0.22%
O=C(/C=C/c1cccc([N+](=O)[O-])c1)Nc1ccccn1 7.78%
CCOc1ccccc1NC(=O)COC(=O)COc1cccc2c1OC(C)(C)C2 2.02%
O=C(O)c1ccccc1-c1ccc(/C=C2\SC(=O)N(c3ccccc3)C2=O)o1 3.86%
COC(=O)C(C)N1C(=O)S/C(=C\c2ccc(-c3ccc(C(=O)O)cc3C)o2)C1=O (stereo unspecified) 15.9%
Cc1cccc(-n2ccnc2SCC(=O)O)c1C -0.53%
Cc1ccccc1OCC(=O)OCC(=O)c1ccc[nH]1 7.12%
O=C(COc1ccc(Cl)cc1Cl)c1ccc[nH]1 19.3%
Cc1ccnc(NC(=O)CCNC(=O)c2ccc(Cl)cc2)c1 -5.97%
COc1ccccc1N1CCN(C(=O)CSc2nnc(NC(=O)C3CC3)s2)CC1 9.27%
c1ccc(C2CNCCc3ccccc32)cc1 (stereo unspecified) -8.69%
CN1CCc2cc(Cl)c(O)cc2[C@@H](c2ccccc2)C1 -6.09%
CCc1cccc(C)c1NC(=O)Nc1c(Br)cnn1C -8.57%
Cc1ccc(S(=O)(=O)N2C[C@H]3[C@H]4C(=O)N(c5ccccc5)C(=O)[C@H]4C[C@H](OC(=O)NC4CCCC4)[C@@]3(O)C2)cc1 -0.48%
CC(OC(=O)c1ccc2c(c1)OCCO2)C(=O)NC1CCCCC1C (stereo unspecified) -7.15%
COc1ccc(C=C2C(=O)c3ccccc3C2=O)cc1O 4.34%
COc1cc(C=C2C(=O)c3ccccc3C2=O)ccc1O -0.66%
C#CCSC1=C(C#N)C(c2cccs2)C(C(=O)OCC)=C(C)N1 (stereo unspecified) 8.23%
CCOC(=O)C1=C(C)NC(SCC(N)=O)=C(C#N)C1c1cccs1 (stereo unspecified) -2.81%
Cn1c(SCC(=O)Nc2sc3c(c2C#N)CCC3)nnc1C1COc2ccccc2O1 (stereo unspecified) 2.45% and 32%
CCOC(=O)c1oc2ccccc2c1COC(=O)CNC(=O)c1cccc(C)c1 -6.29%
CN(C)Cc1c(C(=O)N/N=C/c2cccc(OCc3ccccc3)c2)nnn1-c1nonc1N 19.4%
CCN(CC)c1ccc(C(=O)NNC(=O)c2cccn2C)cc1 5.54%
O=C(O)c1ccc2c(c1)CCCN2 -1.03%
O=S(=O)(c1ccc2c(c1)CCCN2)N1CCCCC1 8.06%
CCOc1ccc(NC(=O)CN2CCN(CC(=O)Nc3ccc(C(N)=O)cc3)CC2)cc1 -3.98%
COc1ccc2c(c1)CC/C(=C/c1ccccn1)C2=O -2.19%
Cc1ccsc1/C=C/C1=Cc2c(sc(NC(=O)CSc3n[nH]c(N)n3)c2C#N)C(C)(C)C1 22.1%
CCOc1ccc(/C=C/C2=Cc3c(sc(NC(=O)CSc4n[nH]c(N)n4)c3C#N)C(C)(C)C2)cc1 1.67%
COC1C=COC2(C)Oc3c(C)c(O)c4c(O)c(c(CN5CCN(C)CC5)c(O)c4c3C2=O)NC(=O)C(C)=CC=CC(C)C(O)C(C)C(O)C(C)C(OC(C)=O)C1C (stereo unspecified) 13.7%
CO[C@H]1C=CO[C@@]2(C)Oc3c(C)c(O)c4c(O)c(c(C=NN5CCN(C6CCCC6)CC5)c(O)c4c3C2=O)NC(=O)C(C)=CC=C[C@H](C)[C@H](O)[C@@H](C)[C@@H](O)[C@@H](C)[C@H](OC(C)=O)[C@@H]1C -8.62%
CCCn1c2ccc(C)cc2c2nnc(SCCN3CCOCC3)nc21 -4.1%
CC(C)N1CCC(=O)NC1=O 3.79%
Cc1ccc(SCC2=NNC(=O)C2)cc1 74.7%
O=C1CC(CSc2ccc(Cl)cc2)=NN1 -2.88%
